Measurements: PubChem BioAssay AID588590 (National Center for Advancing Translational Sciences (NCATS), 2011)
Screen size: about 390,000 compounds; about 4,000 (1%) were called active. Not shown: some 7% with an inconclusive outcome. The full list was thinned out, with actives kept by preference. Values without a mark were called inactive. The call rests on the fitted dose curve; in most records, active means well fitted inhibition curve with a large enough effect; inconclusive means small, poorly fitted or top-dose-only effect, or another doubt; inactive means no such curve, though single readings can be large or run the other way.

target: DNA polymerase iota (Homo sapiens) (UniProt Q9UNA4); test: qHTS for Inhibitors of Polymerase Iota; conditions: Pol iota fluorescent replication assay, 10 min; series mostly up to 115 µM; activity, negative = inhibition: at the top concentration
Sequence (Q9UNA4 whole entry, looked up): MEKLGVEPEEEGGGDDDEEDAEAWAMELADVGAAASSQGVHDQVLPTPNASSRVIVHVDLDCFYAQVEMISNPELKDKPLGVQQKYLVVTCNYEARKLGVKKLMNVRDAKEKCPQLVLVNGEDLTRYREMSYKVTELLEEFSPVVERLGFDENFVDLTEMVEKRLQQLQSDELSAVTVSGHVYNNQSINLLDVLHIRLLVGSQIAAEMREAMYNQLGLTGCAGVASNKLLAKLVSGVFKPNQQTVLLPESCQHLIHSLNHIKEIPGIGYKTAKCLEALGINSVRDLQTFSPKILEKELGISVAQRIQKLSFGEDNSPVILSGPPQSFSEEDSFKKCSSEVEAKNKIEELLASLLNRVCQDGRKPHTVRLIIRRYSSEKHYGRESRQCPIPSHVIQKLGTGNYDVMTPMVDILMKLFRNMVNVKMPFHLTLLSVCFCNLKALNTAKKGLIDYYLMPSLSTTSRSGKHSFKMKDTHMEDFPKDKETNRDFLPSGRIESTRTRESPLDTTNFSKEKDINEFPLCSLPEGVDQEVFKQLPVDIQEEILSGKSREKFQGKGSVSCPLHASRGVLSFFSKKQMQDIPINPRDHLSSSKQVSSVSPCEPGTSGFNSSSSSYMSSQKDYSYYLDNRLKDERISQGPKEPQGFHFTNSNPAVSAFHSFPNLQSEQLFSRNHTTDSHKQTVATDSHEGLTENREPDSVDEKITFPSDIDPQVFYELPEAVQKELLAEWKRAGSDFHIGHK
Outline: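 Fluorescent replication assay read twice, at 0 min and 10 min after adding 50 nM (final) substrate. Enzyme (10 nM) and compounds were first incubated 15 min at room temperature; enzyme-free buffer wells were negative controls.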
Potency means the concentration at half of the fitted maximal effect.

Row | Structure (SMILES) | activity, negative = inhibition [%] | Potency
1 | COc1ccc(-n2c(=O)c3sc4ccccc4c3n(CC(=O)Nc3cccc(C)c3)c2=O)cc1 | 10.2 | –
2 | O=C1c2ccccc2-c2ncnc3c(N4CCOCC4)cc(N4CCOCC4)c1c23 | 12.6 | –
3 | Cc1ccccc1C(=O)NCc1nc(-c2ccc(Cl)cc2)no1 | 2.79 | –
4 | COc1cc(Cl)ccc1Nc1ncc(C(=O)N2CCN(c3ccccc3OC)CC2)c2ccccc12 | 25.4 | –
5 | O=C1C[C@H]2C=CCc3cccc(c32)CN1Cc1ccccc1 | 2.61 | –
6 | Cc1nnc(SCC(=O)Nc2ccc(S(=O)(=O)Nc3ccc(Cl)nn3)cc2)s1 | – | 28.2 µM (active)
7 | Cc1nn2c3cc(N4CCOCC4)ccc3nc2c2ccccc12 | 32.7 | –
8 | O=C(CSc1ccccc1)Nc1cccc(S(=O)(=O)N2CCOCC2)c1 | -11.4 | –
9 | Cc1ccc(OCC(=O)OCc2cc(=O)n3nc(C4CC4)sc3n2)cc1 | – | 89.1 µM (active)
10 | CCN(CC)c1cc(NC2CCCCC2)c2c3c(onc13)-c1ccccc1C2=O | 36 | –
11 | COc1ccc(OC)c(CNC(=O)CN2C(=O)CCn3nc(-c4cn(C)c5ccccc45)cc32)c1 | -3.3 | –
12 | O=C(CCNC(=O)c1ccccc1)NN=Cc1ccc(Br)o1 | – | 35.5 µM (active)
13 | Cc1cc(=O)n2[nH]c(-c3sccc3-n3c(C)ccc3C)cc2n1 | – | 20 µM (active)
14 | C=CCc1cccc(/C=N/NC(=O)COc2ccc(-n3cnnn3)cc2)c1O | 27.2 | –
15 | NC1=NC(c2cc(F)cc(F)c2)n2c(nc3ccccc32)N1 (centres undefined) | 4.72 | –
16 | COc1ccccc1CCNC(=O)c1cccn1-c1nnc(N2CCCCC2)s1 | 3.68 | –
17 | COc1ccc(Cl)cc1NC(=O)CCC(=O)c1ccc(C)cc1 | 23.5 | –
18 | Cc1ccc(CN(C(=O)c2ccccc2[N+](=O)[O-])c2ccccn2)cc1 | 8.51 | –
19 | O=S(=O)(c1ccc2nc(N3CCN(c4cccc(Cl)c4)CC3)ccc2c1)N1CCCCC1 | -5.47 | –
20 | COc1cccc2c1cc1c(=O)n(CC(=O)N3CCN(c4ccccc4)CC3)nc(C)n12 | -0.0822 | –
21 | CN(C(=O)CN1C(=O)/C(=C/c2ccc(Cl)cc2)SC1=S)C1CCS(=O)(=O)C1 (centres undefined) | -7.32 | –
22 | CCc1c(C)sc(NC(=O)C2c3ccccc3Oc3ccccc32)c1C(=O)OC(C)C | -4.88 | –
23 | COc1ccc(NC(=O)c2ccc3oc(=O)c(S(=O)(=O)c4ccc(F)cc4)cc3c2)c(OC)c1 | 18.3 | –
24 | CCCOc1ccc(C2c3c(-c4ccccc4O)n[nH]c3C(=O)N2Cc2cccnc2)cc1 (centres undefined) | -8.5 | –
25 | CCCCN(C)c1nnc(NC(=O)Nc2ccc(Br)c(C)c2)s1 | 59.7 | –

Row | Structure (SMILES) | activity, negative = inhibition [%] | Potency
26 | COc1ccc(NC(=O)CCCc2nnc3n(CCC(C)C)c(=O)c4sccc4n23)c(OC)c1 | 9.5 | –
27 | C=CCOc1c(Br)cc(/C=N\n2nnnc2N)cc1OC | 8.73 | –
28 | O=C(Cn1cnc2ccccc2c1=O)NNC(=O)c1ccccc1F | 85.9 | –
29 | Cc1ccsc1C(=O)NCCc1ccco1 | – | 39.8 µM (active)
30 | C/C(CC(=O)N1CCN(C=O)CC1)=N\NC(=O)c1ccc(Br)cc1 | -25.6 | –
31 | Cc1ccc(Cl)cc1NC(=O)Cc1ccc(-n2c(C)nc3cccnc32)cc1 | 16.1 | –
32 | O=C(CSc1nc(Nc2ccc(F)c(F)c2)c2ccccc2n1)c1ccc(Cl)cc1 | 14.1 | –
33 | COC1=C(N2CCOCC2)C(=O)c2ccccc2C1=O | – | 14.1 µM (active)
34 | CC(C)c1ccc(Nc2nnc(SCC(=O)c3nnc(-c4ccccc4)o3)s2)cc1 | – | 22.4 µM (active)
35 | Cc1noc(C)c1S(=O)(=O)Nc1ccc(C(=O)N2CCN(c3ccc(F)cc3)CC2)cc1 | – | 79.4 µM (active)
36 | Cc1ccc(NC(=O)Cc2ccc(NC(=O)N3CCCCc4ccccc43)cc2)cc1 | 11.6 | –
37 | COc1ccc(CCNC(=O)c2ccc3c(c2)nc(C)n3-c2ccc(Br)cc2)cc1OC | -17 | –
38 | NC(=O)C[n+]1cccc(C(N)=O)c1 | 24.1 | –
39 | CCOC(=O)c1sc2nc(CSCC(=O)OCc3ccc(C(=O)OC)o3)[nH]c(=O)c2c1C | 23.8 | –
40 | Cc1ccc(/C=N/NC(=S)NC2CCCCC2)o1 | 19.1 | –
41 | CCN(CCCNC(=O)c1cc(Nc2ccc(OC)cc2)nc2ccccc12)c1cccc(C)c1 | 17.7 | –
42 | COC(=O)c1cc(NC(=O)c2sc3ccccc3c2Cl)cc(C(=O)OC)c1 | 8.39 | –
43 | CCOc1c(Br)cc(/C=C2\C(=O)N(CCC#N)N=C2C)cc1OC | – | 0.794 µM (active)
44 | Cc1ccc(-c2nc3ccccn3c2Nc2ccc(F)cc2)o1 | 21.9 | –
45 | COc1ccc(CNC(=O)Cc2coc3ccc(C(C)C)cc23)cc1 | -11.3 | –
46 | COC(=O)c1ccc2c(c1)N(CC(=O)Nc1ccc(C)c(C)c1)C(=O)c1ccccc1S2 | 9.94 | –
47 | CN1CCN(/[N+]([O-])=N/Oc2ccc([N+](=O)[O-])cc2[N+](=O)[O-])CC1 | 22.3 | –
48 | CC1CCC2(CC1)N=C(c1ccccc1)C(=O)N2CC(=O)Nc1ccc(F)c(Cl)c1 (centres undefined) | 16.3 | –
49 | Cc1ccc(C(=O)OCC(=O)NCc2cc(C)c(O)c(C)c2)cc1S(=O)(=O)N1CCCCC1 | – | 79.4 µM (active)
